The text below walks through data of PubChem BioAssay (NCI).

Several values for one entry are separate records, joined by “and”; a condition that tells them apart may be missing. Equal entries are not always repeated. The panel holds about 83,000 compounds, 20% with a hit somewhere; the sample as a whole holds those more often.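 Results are percent growth after 48 hours of single-concentration exposure. 100 means growth as in untreated cells, lower positive values show inhibition; negative values down to -100 show cell death.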 Activity calls are given as the source filed them. The calls were made as follows: active = growth percent below 10; inactive = the rest.

The experiment has as its system HL-60(TB) leukemia. As to the kind of experiment: NCI-60 one-dose screen, 48 h (100 = growth as untreated, 0 = no growth, -100 = all killed). The following applies: 10 µM unless noted.
`COc1ccc([C@H]2C(=O)N(c3cc(OC)c(OC)c(OC)c3)[C@@H]2c2ccc(OC)c(O)c2)cc1`: the growth was -21.2% (active).

As to `O=C(Nc1cc(C(F)(F)F)cc(C(F)(F)F)c1)Nc1ccc2oc(=O)ccc2c1`, the growth was -24.3% (active).

Regarding `CCCCN1C(=O)/C(=c2\sc3n(c2=O)C2C(NN=3)N(CC)C(=O)N2CC)c2cc(C)ccc21` (stereo not given), the growth was 93.2% (inactive).

Regarding `C=CCn1c(SCC(=O)Nc2ccc(C(=O)/C=C/c3ccc(C)cc3)cc2)nnc1-c1c[nH]c2ccccc12`, the growth is 98.4% (inactive).

For `COc1ccc(/C=N/NC(=O)c2[nH]c3ccc(Br)cc3c2-c2ccccc2)o1`, the growth was -20.2% (active).

Regarding `CC1(C)C=Cc2cc(/C(N)=N/C(N)=N/c3nc4ccccc4s3)ccc2O1`, the growth was 72.9% (inactive).

For the molecule `O=C(CSc1nnc(-c2ccc(Cl)cc2)n1-c1ccccc1)Nc1cccc(Cl)c1`, the growth is 89.8% (inactive).

On to `CCOc1cccc(-c2nc3sccn3c2-c2ccnc(S(C)(=O)=O)n2)c1`, for which the growth is 36.9% (inactive).

As for `C#C[C@]1(O)CC[C@H]2[C@@H]3CC=C4c5sc(Nc6cc(C)cc(C)c6)nc5CC[C@]4(C)[C@H]3CC[C@@]21C`, the growth was -2.89% (active).

Turning to `CC(C)SC1=NC(=C(C(=N1)NC2=ClC=CC=C2)C#N)C3=CC=CC=C3`, the growth was 84.5% (inactive).

On to `COc1ccc(C2CC(c3ccc(Nc4nc(NCCO)nc(N5CCOCC5)n4)cc3)=Nc3c(N)nc(N)nc3N2)cc1` (stereo not given), for which the growth was 90.9% (inactive).

For `O=C1C(N2CCN(c3ccccc3)CC2)=C(Cl)C(=O)c2ncccc21`, the growth is 4.34% (active).

As to `CC(=O)Oc1ccccc1C(=O)Nc1cc(C(C)C)ccc1C`, the growth was -28.4% (active).

Turning to `Cn1cc(-c2cc(N)n3nc(-c4cn(C)c5ccc(F)cc45)cc3n2)c2cc(F)ccc21`, the growth was -32.4% (active).

As to `CN(C)S(=O)(=O)c1ccc(-c2nc(C(Cl)Cl)nc3cc(-c4ccccc4)nn23)cc1`, the growth is 71.1% (inactive).

As for `C#C[C@]1(O)CC[C@H]2[C@@H]3CC=C4c5sc(N(C)c6ccccc6)nc5CC[C@]4(C)[C@H]3CC[C@@]21C`, the growth is 61.8% (inactive).

`O=c1oc2ccc(-c3ccc(F)cc3F)cc2c(=O)n1-c1ccc(Br)cc1F`: the growth is 58.8% (inactive).

Consider `Cn1cc(-c2nc(N)nnc2-c2c[nH]c3ccc(Br)cc23)c2cc(Br)ccc21`, for which the growth was 3.35% (active).

For the molecule `CCN(CC)CCN1C(=O)c2c(c3c4cccnc4[nH]c3c3ccc4ccccc4c23)C1=O`, the growth was 56.2% (inactive).

On to `C#Cc1nc(C(=O)NCCCCCCC(=O)NO)cs1`, for which the growth was -51.7% (active).

As to `Oc1ccc(-c2nnc(SCc3ccc(O)c4ncccc34)n2-c2ccccc2)cc1`, the growth is 1.26% (active).

Turning to `O=C1c2c(c3c4cc(Br)ccc4[nH]c3c3ccc4ccccc4c23)C(=O)N1CCO`, the growth is 96.7% (inactive).

For the molecule `O=C(O)c1ccc(-n2cc(CNc3cc(F)c(F)c(F)c3)c(-c3ccc(F)cc3)n2)cc1`, the growth is 103% (inactive).

With `COc1ccc(S(=O)(=O)n2cc(C=O)c3ccccc32)c(OC)c1`, the growth was 4.32% (active).

Regarding `C/C=C/CC(C)C(O)[C@H](NC(=O)[C@@H]1CCCN1C(=O)[C@](C)(CC)NC(=O)CCCCCCCCC)C(=O)N[C@@](C)(CC)C(=O)N[C@@H](CCC(N)=O)C(=O)N[C@H](CCC(N)=O)C(=O)NC(C)(C)C(=O)NC(C)(C)C(=O)N[C@@H](CCC(N)=O)C(=O)N[C@H](CC(C)C)C(=O)N[C@H](CO)CC(C)C` (stereo not given in full), the growth is 52.5% (inactive) and -38.8% (active).

In the case of `CO/N=C1\CCc2c(sc(NC(=O)c3cccc(C(F)(F)F)c3)c2C(N)=O)C1`, the growth was 70.3% (inactive).

In the case of `CCCCCCNC(=O)Oc1ccc(/C(=C(/C)c2ccc(Cl)cc2)c2ccc(OCCN3CCCCCC3)cc2)cc1`, the growth is 32.4% (inactive).

Consider `Cc1cn(-c2cc(NC(=O)c3cncc(C#Cc4cnc5ccc(O[C@@H]6CCOC6)nn45)c3)cc(C(F)(F)F)c2)cn1`, for which the growth is -32.6% (active).

Take `CC(=O)OC[C@]12CC[C@@H](C(=O)/C=C/c3cccnc3)[C@@H]1[C@H]1CC[C@@H]3[C@@]4(C)CC[C@H](OC(C)=O)C(C)(C)[C@@H]4CC[C@@]3(C)[C@]1(C)CC2`: the growth was -15.1% (active).

On to `COc1cc(-c2nn(C(C)(C)C)cc2-c2ccnc(NCCCNS(=O)(=O)c3ccc(F)cc3)n2)ccc1Cl`, for which the growth is 101% (inactive).

With `Nc1ccccc1NC(=O)c1ccc(NC(=O)C/C=C/c2cccnc2)cn1`, the growth was 8.93% (active).

As to `COc1ccccc1N1CCN(C2=C(Cl)C(=O)c3ncccc3C2=O)CC1`, the growth was 12.5% (inactive).

With `Oc1ccc(CSc2nnc(-c3ccc(Cl)cc3)o2)c2cccnc12`, the growth was 12.6% (inactive).

Turning to `COc1cc2nc(Cl)nc(Nc3cccc(C4=Nc5c(N)nc(N)nc5NC(c5ccc6c(c5)OCO6)C4)c3)c2cc1OC` (stereo not given), the growth was 68.4% (inactive).

On to `COc1ccc(C(=O)c2c(N)c(C#N)cn2-c2ccccc2OC)cc1`, for which the growth was -7.7% (active).

Turning to `Nc1nc(Nc2ccccc2SSc2ccccc2Nc2nc(N)nc(-c3cccc(Br)c3)n2)nc(-c2cccc(Br)c2)n1`, the growth was 83% (inactive).

Regarding `CCN(CC)c1cn(-c2ccc(S(N)(=O)=O)cc2)nn1`, the growth is 105% (inactive).

On to `CCc1cc2c(cc1Cl)nc1c(=O)[nH]c(=O)nc-1n2CCOCC(C)(C)C`, for which the growth is 82% (inactive).

With `O=C(N/N=C/c1ccc(Cl)s1)c1[nH]c2ccc(Br)cc2c1-c1ccccc1`, the growth is -44.1% (active).

On to `O=C(/C=C1\C=CN(CCCCO)c2ccccc21)n1ccc2ccccc21`, for which the growth was 114% (inactive).
